Source: PubChem BioAssay (NCATS)
Records with an inconclusive call do not appear. Calls of active or inactive are those of the source. Calls follow the shape of the dose curve; as a rule, active = well fitted curve in the direction sought with a large enough effect; inconclusive = small, poorly fitted or top-dose-only effect, or another doubt; inactive = no such curve, though single readings can be large; an effect the other way counts as inactive or inconclusive.

What was measured:
[1] = target: Protein phosphatase 1D (Homo sapiens) (UniProt O15297); assay: RapidFire Mass Spectrometry qHTS Assay for Modulators of WT P53-Induced Phosphatase 1 (WIP1) (AID 1347424); conditions: WIP1 dephosphorylation of phosphopeptide, RapidFire MS; series mostly up to 63 µM;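 also: amount of dephosphorylated VEPPL-S-QETFS peptide product formed by WIP1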
Chain of Protein phosphatase 1D (Homo sapiens) (O15297 whole entry, looked up): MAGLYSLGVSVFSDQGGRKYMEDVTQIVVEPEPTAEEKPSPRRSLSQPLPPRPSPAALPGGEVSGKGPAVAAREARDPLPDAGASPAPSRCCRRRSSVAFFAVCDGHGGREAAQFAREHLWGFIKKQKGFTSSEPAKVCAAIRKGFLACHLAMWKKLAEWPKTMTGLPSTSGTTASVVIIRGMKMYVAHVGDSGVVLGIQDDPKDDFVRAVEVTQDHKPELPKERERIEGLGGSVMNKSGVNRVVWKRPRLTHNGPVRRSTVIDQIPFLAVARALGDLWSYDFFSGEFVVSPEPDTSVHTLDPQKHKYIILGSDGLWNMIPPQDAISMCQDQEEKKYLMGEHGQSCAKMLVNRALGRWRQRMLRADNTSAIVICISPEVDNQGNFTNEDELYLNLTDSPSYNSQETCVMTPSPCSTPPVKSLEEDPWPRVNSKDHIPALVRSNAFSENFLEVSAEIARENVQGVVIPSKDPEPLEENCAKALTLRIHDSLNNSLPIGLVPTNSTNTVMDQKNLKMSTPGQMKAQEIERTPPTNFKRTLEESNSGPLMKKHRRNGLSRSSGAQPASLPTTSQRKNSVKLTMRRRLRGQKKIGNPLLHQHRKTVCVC
How it was run: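 WIP1 (10 nM final) was preincubated 1 h at room temperature with compounds in Tris-HCl pH 7.5, 30 mM MgCl2, TCEP, EGTA, BSA; 2 uM VEPPL-pS-QETFS phosphopeptide was added for 5 min, quenched with formic acid, and dephosphorylated product quantified by RapidFire MS.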

[2] = target: Protein phosphatase 1D (Homo sapiens) (UniProt O15297); assay: Rhodamine-PBP qHTS Assay for Modulators of WT P53-Induced Phosphatase 1 (WIP1) (AID 1347425); conditions: recombinant WIP1, Rhodamine-PBP phosphate fluorescence, real-time; series mostly up to 57.5 µM
How it was run: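 The read-out is the change in Rhodamine-PBP fluorescence (f1 - f0, ex 525/em 598 nm) as Pi is released, read each minute for 11 min. Final reaction: 5 nM WIP1, 10 uM phosphopeptide VEPPL-pS-QETFS, 10 uM Rh-PBP, 50 mM Tris-HCl pH 7.5, 30 mM MgCl2. Compound was preincubated with enzyme for 1 hour at room temperature.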

[3] = Primary qHTS for inhibitors of La Crosse Virus (LACV) - induced cell death in SH-SY5Y cells (AID 1508616); conditions: SH-SY5Y LACV cytopathicity rescue, ATP luminescence, 6 d; series mostly up to 4.29 µM;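 also: top concentration of the series differs between compounds; higher means more rescue of cells from virus-induced death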
How it was run: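 Readout was luminescence from ATPLite 1step added after a 6-day LACV infection (0.01 MOI) of SH-SY5Y cells that had received pin-transferred compound 24 hr after seeding.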

[4] = target: Calcium and integrin-binding protein 1 (Homo sapiens) (UniProt Q99828); assay: Primary qHTS for Identification of Calcium Integrin Binding Protein 1 (CIB1) Competitor (AID 1508620); conditions: CIB1-GST / FITC-alphaIIb peptide fluorescence polarization; series mostly up to 114 µM;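 also: GST tagged CIB1 binding a fluorescein labelled alphaIIb integrin peptide tracer; top concentration of the series differs between compounds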
Chain of Calcium and integrin-binding protein 1 (Homo sapiens) (Q99828 whole entry, looked up): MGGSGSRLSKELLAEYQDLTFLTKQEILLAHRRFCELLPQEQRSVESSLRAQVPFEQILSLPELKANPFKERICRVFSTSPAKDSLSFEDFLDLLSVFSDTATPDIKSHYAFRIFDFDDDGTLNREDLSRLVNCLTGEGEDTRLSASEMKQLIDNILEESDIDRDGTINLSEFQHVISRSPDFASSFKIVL
How it was run: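 Fluorescence polarization competition: CIB1-GST (1 uM final) preincubated with compound 15 min at room temperature, then FITC-labeled alphaIIb peptide (100 nM final) added for another 15 min. Polarization read at Ex 480/Em 540.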

Measured: Potency

CCOC(=O)OC(C)OC1=C(C(=O)Nc2ccccn2)N(C)S(=O)(=O)c2ccccc21 (stereo unspecified)
inactive: [1] | [2] | [3] | [4]

Cc1nc2n(c(=O)c1CCN1CCC(c3noc4cc(F)ccc34)CC1)CCC[C@H]2O
inactive: [1] | [2] | [3] | [4]

CCN(CC)C(=O)/C(C#N)=C/c1cc(O)c(O)c([N+](=O)[O-])c1
inactive: [1] | [2] | [3] | [4]

CC1=C(C(=O)O)N2C(=O)[C@@H](NC(=O)[C@H](N)c3ccc(O)cc3)[C@H]2SC1
inactive: [1] | [2] | [3] | [4]
